Experimental data as given in PubChem BioAssay (NCATS).
“And” between values parts separate entries of the source, which are not always exact repeats. Equal entries are not always repeated. Results filed as inconclusive are left out. Entries that show only a call come without a potency. The source made the active and inactive calls. Unless noted, the call rests on the fitted dose curve; in most records, active means well fitted curve in the direction sought with a large enough effect; inconclusive means small, poorly fitted or top-dose-only effect, or another doubt; inactive means no such curve, though single readings can be large; an effect the other way counts as inactive or inconclusive.

Experiments:
[1] = qHTS Assay for Identifying Gametocytocidal Compounds (AID 743244);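 further: actives lower the fluorescent signal which means gametocytes are killed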; conditions: P. falciparum 3D7 stage III-V gametocytes, alamarBlue, 72 h; max response: stronger effect = lower value
How it was run: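 Viability read-out was resazurin reduction (alamarBlue, 24 h) measured at Ex 525/Em 598 nm. Beforehand, late-stage (III-V) 3D7 P. falciparum gametocytes at 20,000 cells/well were incubated with compound 72 h at 37C under 5% CO2.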

[2] = qHTS profiling of the MIPE4 collection as inhibitors of Plasmodium falciparum (3D7) proliferation (AID 743344; call rule not given here); conditions: P. falciparum 3D7 in erythrocytes, SYBR Green DNA fluorescence, 72 h; at 28.5 µM (top of the series) unless noted
How it was run: (§1)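 Parasite DNA was quantified by SYBR Green I fluorescence (ex 485, em 535 nm) after overnight lysis in saponin/Triton buffer at room temperature. Cultures at 0.3% parasitemia and 2.5% hematocrit were first exposed to compound for 72 h at 37 C; signals were normalised to artemisinin (0.29 uM) and vehicle wells.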

[3] = qHTS profiling of the MIPE4 collection as inhibitors of Plasmodium falciparum (DD2) proliferation (AID 743345; call rule not given here); conditions: P. falciparum Dd2 in erythrocytes, SYBR Green DNA, 72 h; at 28.5 µM (top of the series) unless noted
How it was run: as §1

[4] = qHTS profiling of the MIPE4 collection as inhibitors of Plasmodium falciparum (DD2) proliferation (Rep 2) (AID 743346; call rule not given here); conditions: P. falciparum Dd2 in erythrocytes, SYBR Green DNA, 72 h; at 28.5 µM (top of the series) unless noted
How it was run: as §1

[5] = qHTS for compounds that reverse cellular toxicity of Amyloid beta (A-beta) peptide in yeast: LOPAC Validation Assay (AID 720559)
How it was run: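 Yeast cells expressing toxic A-beta were combined with pinned compounds in growth medium and incubated 48 hr at 30 C. Growth was read as absorbance at 600 nm and normalized to DMSO and to an equimolar FeCl3/clioquinol positive control.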

[6] = qHTS for Activators of Parkin Expression: LOPAC Validation Assay (NLuc Reporter) (AID 720572)
How it was run: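 Cells harboring the Parkin-promoter coincidence reporter were treated for 24 h at seven concentrations. NLuc output was measured sequentially after the FLuc channel and scaled between DMSO and positive control values.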

[7] = qHTS for Activators of Parkin Expression: LOPAC Validation Assay (FLuc Reporter) (AID 720573)
How it was run: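 Neuronal cell line stably carrying FLuc/NLuc coincidence reporter under Parkin promoter; cells plated 24 h, then compounds added in 7-point dose response for 24 h at 37 C. FLuc luminescence read; normalized to DMSO and positive control (100%).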

[8] = target: T1, Hexokinase-4 (Homo sapiens) + Glucokinase regulatory protein (Homo sapiens) (UniProt P35557+Q14397); assay: qHTS assay for inhibitors of recombinant human GCK-GKRP interaction: Diaphorase-coupled assay (AID 743205); further: potency means the concentration at half of the fitted maximal effect
How it was run: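 GST-GCK (10 nM) with FLAG-GKRP (10 nM), 5 mM glucose and 0.4 mM ATP in pH 7.6 Hepes; compounds preincubated 20 min with substrate. G6PDH/diaphorase coupling converts resazurin to resorufin, read kinetically (ex 525/em 590 nm) for 30 min.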

[9] = target: T1, Hexokinase-4 (Homo sapiens) + Glucokinase regulatory protein (Homo sapiens); assay: qHTS assay for inhibitors of recombinant human GCK-GKRP interaction: ADP-Glo assay (AID 743206); further: potency means the concentration at half of the fitted maximal effect
How it was run: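 Pin-transferred compounds meet a 15 nM GST-GCK/15 nM FLAG-GKRP/2 uM S6P mix (dispense concentrations). ATP is then added to 0.4 mM final with 5 mM glucose, and the reaction runs 60 min at room temperature. ADP is quantified luminescently.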

[10] = target: T1, Hexokinase-4 (Homo sapiens) + Glucokinase regulatory protein (Homo sapiens); assay: qHTS assay for inhibitors of recombinant human GCK-GKRP interaction: HTRF assay (AID 743207); further: potency means the concentration at half of the fitted maximal effect
How it was run: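 GST-GCK and FLAG-GKRP (5 nM each) were combined with 2 uM S6P in pH 7.1 Hepes/MgCl2/KCl/DTT buffer, then compound and anti-FLAG XL665/anti-GST K antibodies were added. After 60 min at room temperature, HTRF 665/615 nm emission was read.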

[11] = target: Arylsulfatase A (Homo sapiens) (UniProt P15289); assay: qHTS screen for enhancers of Arylsulfatase A (ASA1): LOPAC Validation Assay (AID 720538)
How it was run: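 SV40-transformed skin fibroblasts from an MLD patient (ASA-I179S) were treated with compounds for 48h at 37 degree C, then lysed with 0.5mM pNCS final substrate for 14h at room temperature; NaOH stop, fluorescence read (Ex=525 nm; Em=598 nm).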

[12] = qHTS profiling for inhibitors of Plasmodium falciparum (3D7) proliferation (AID 743322);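 further: infected erythrocytes exposed to compound for 72 h before lysis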; conditions: P. falciparum 3D7 proliferation, at 28.7 µM (top of the series)
How it was run: as §1

[13] = qHTS profiling for inhibitors of Plasmodium falciparum (DD2) proliferation (AID 743323; call rule not given here); conditions: at 28.7 µM (top of the series), lower = more inhibition
How it was run: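 Parasite DNA quantified by SYBR Green fluorescence (ex 485, em 535 nm) after saponin/Triton lysis and overnight dark incubation. Cultures: 0.3% parasitemia, 2.5% hematocrit, 72 h, 37 C; data scaled between DMSO and 0.29 uM artemisinin.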

[14] = qHTS profiling for inhibitors of Plasmodium falciparum (HB3) proliferation (AID 743324); conditions: Plasmodium falciparum HB3 blood-stage proliferation; at 28.7 µM (top of the series)
How it was run: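 SYBR Green fluorescence (485 ex/535 em) of lysed cultures, incubated overnight at room temperature in the dark, quantifies parasite DNA. Infected erythrocytes at 0.3% parasitemia and 2.5% hematocrit were exposed 72 h; values normalized to DMSO and 0.29 uM artemisinin controls.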

T1 sequence (P35557 whole entry, looked up): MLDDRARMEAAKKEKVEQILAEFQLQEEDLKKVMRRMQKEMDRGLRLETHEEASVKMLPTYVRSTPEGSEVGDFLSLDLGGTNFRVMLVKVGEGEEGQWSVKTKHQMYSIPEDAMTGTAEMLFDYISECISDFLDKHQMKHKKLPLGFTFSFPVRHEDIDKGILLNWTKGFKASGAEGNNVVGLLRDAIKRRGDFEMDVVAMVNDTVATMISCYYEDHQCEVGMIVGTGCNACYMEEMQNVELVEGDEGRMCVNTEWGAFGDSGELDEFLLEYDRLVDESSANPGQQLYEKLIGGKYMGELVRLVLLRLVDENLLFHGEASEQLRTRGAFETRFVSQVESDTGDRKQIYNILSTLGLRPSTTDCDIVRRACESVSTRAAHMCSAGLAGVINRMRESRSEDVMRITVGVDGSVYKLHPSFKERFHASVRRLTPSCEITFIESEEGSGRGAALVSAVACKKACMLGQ
T1 sequence (Q14397 whole entry, looked up): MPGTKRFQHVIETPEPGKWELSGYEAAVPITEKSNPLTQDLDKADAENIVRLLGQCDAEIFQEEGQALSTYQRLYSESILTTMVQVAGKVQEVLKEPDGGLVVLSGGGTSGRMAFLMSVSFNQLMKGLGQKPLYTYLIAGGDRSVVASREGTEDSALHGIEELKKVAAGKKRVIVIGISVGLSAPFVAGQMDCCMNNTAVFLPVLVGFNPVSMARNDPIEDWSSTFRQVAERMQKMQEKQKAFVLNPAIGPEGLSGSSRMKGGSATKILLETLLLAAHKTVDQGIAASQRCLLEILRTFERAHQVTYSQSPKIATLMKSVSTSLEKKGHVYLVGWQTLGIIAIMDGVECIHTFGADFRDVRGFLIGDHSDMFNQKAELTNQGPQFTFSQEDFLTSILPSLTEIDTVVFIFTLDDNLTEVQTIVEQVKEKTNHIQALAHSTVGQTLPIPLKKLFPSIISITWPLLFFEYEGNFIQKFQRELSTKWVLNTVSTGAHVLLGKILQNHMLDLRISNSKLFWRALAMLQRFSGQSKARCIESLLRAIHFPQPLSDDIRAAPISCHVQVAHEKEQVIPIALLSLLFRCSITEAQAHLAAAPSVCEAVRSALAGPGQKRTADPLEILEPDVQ
Arylsulfatase A (Homo sapiens), sequence (P15289 whole entry, looked up): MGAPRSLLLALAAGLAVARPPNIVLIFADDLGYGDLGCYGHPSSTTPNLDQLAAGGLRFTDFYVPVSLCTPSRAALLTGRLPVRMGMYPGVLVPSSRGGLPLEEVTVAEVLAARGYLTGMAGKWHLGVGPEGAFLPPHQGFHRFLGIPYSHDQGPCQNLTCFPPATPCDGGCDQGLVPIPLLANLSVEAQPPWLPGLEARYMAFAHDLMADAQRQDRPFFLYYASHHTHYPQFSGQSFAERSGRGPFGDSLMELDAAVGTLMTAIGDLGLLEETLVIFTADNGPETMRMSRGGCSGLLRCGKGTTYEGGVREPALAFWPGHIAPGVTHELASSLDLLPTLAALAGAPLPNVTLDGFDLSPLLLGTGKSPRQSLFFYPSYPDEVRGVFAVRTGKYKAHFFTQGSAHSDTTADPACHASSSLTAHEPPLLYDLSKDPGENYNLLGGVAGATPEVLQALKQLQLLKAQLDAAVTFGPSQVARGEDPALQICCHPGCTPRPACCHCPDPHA

| Structure (SMILES) | max response [1] | parasite growth, % of DMSO control [2] | parasite growth remaining, % of DMSO control (lower = more inhibition) [3] | parasite growth, % of control (lower = inhibition) [4] | outcome [5] | outcome [6] | Potency [7] | Potency [8] | Potency [9] | Potency [10] | Potency [11] | remaining parasite growth % (stronger effect = lower value) [12] | activity, percent of control [13] | remaining proliferation (% of control), lower = more inhibition [14] |
| --- | --- | --- | --- | --- | --- | --- | --- | --- | --- | --- | --- | --- | --- | --- |
| C[C@@H]1CC(=O)NN=C1c1ccc(NN=C(C#N)C#N)cc1 | 16.6% (inactive) | 8.76% | 6.4% | 33.2% | – | – | – | – | – | – | – | – | – | – |
| Clc1ccc2nsnc2c1NC1=NCCN1 | 11.7% (inactive) and 4.37% (inactive) | 73.6% | 98.6% | 45.7% | inactive | inactive | inactive | inactive | inactive | inactive | – | – | – | – |
| CN1CCC(=C2c3ccccc3CC(=O)c3sccc32)CC1 | – | 13.6% | 55.5% | 40.5% | – | inactive | inactive | inactive | inactive | inactive | – | – | – | – |
| CN(C)C(=O)C(CCN1CCC(O)(c2ccc(Cl)cc2)CC1)(c1ccccc1)c1ccccc1 | – | – | – | – | inactive | inactive | inactive | – | – | – | – | – | – | – |
| O=C(c1ccc(F)cc1)C1CCN(CCn2c(=O)[nH]c3ccccc3c2=O)CC1 | 7.32% (inactive) and -5.52% (inactive) | 109% | 19.2% | 104% | inactive | inactive | inactive | inactive | inactive | inactive | – | – | – | – |
| COc1ccc(C2CNC(=O)C2)cc1OC1CCCC1 (configuration not stated) | 8.29% (inactive) and 32.6% (inactive) | 109% | 101% | 116% | inactive | inactive | inactive | inactive | inactive | inactive | – | – | – | – |
| CC[N+](CC)(CC)CCOc1cccc(OCC[N+](CC)(CC)CC)c1OCC[N+](CC)(CC)CC | 4.54% (inactive) and -6.53% (inactive) | – | 104% | – | inactive | inactive | inactive | inactive | inactive | inactive | – | – | – | – |
| CCOC(=O)c1ncn2c1CN(C)C(=O)c1cc(F)ccc1-2 | 2.86% (inactive) and 37.5% (inactive) | – | – | – | inactive | inactive | inactive | inactive | inactive | inactive | – | – | – | – |
| Cc1ccc(C(=O)Nc2ccc(S(=O)(=O)O)c3cc(S(=O)(=O)O)cc(S(=O)(=O)O)c23)cc1NC(=O)c1cccc(NC(=O)Nc2cccc(C(=O)Nc3cc(C(=O)Nc4ccc(S(=O)(=O)O)c5cc(S(=O)(=O)O)cc(S(=O)(=O)O)c45)ccc3C)c2)c1 | 35.1% (inactive) and 2.76% (inactive) | – | 75.7% | 23.2% | – | inactive | inactive | 28.2 µM (active) | 5.62 µM (active) | 17.8 µM (active) | inactive | – | – | – |
| O=c1c(O)c(-c2ccc(O)c(O)c2)oc2cc(O)cc(O)c12 | – | 12.8% | – | 9.46% | – | – | – | inactive | inactive | inactive | – | 26.9% and 12.7% | 8.52% and 5.2% | 1.74% and 5.43% |
| CCOC(=O)Nc1ccc(NCc2ccc(F)cc2)nc1N | – | – | – | – | inactive | inactive | inactive | – | inactive | inactive | – | – | – | – |
| CC1(C)O[C@H]2CC(=O)OC[C@]23[C@H]2CC[C@@]4(C)[C@H](c5ccoc5)OC(=O)[C@H]5O[C@]54[C@]2(C)C(=O)C[C@@H]13 | 0.83% (inactive) | 86.6% | 122% | 82% | – | – | – | – | – | – | – | – | – | – |
| CN(CCOc1ccc(NS(C)(=O)=O)cc1)CCc1ccc(NS(C)(=O)=O)cc1 | 1.01% (inactive) | 115% | 89.2% | 119% | – | – | – | – | – | – | – | – | – | – |
| Cc1cc(C(C)(C)C)cc(C)c1CC1=NCCN1 | 3.97% (inactive) and -5.84% (inactive) | – | – | 17.1% | – | inactive | inactive | inactive | inactive | inactive | inactive | – | – | – |
| CS(=O)(=O)CCNCc1ccc(-c2ccc3ncnc(Nc4ccc(OCc5cccc(F)c5)c(Cl)c4)c3c2)o1 | -3.58% (inactive) and 12% (inactive) | 8.87% | 7.86% | 51.8% | – | – | – | – | – | – | – | 0.561% | 12.2% | 1.42% |
| OCCN1CCN(CCCN2c3ccccc3Sc3ccc(C(F)(F)F)cc32)CC1 | – | – | 10.5% | 23.4% | – | inactive | inactive | inactive | inactive | inactive | – | – | – | – |
| CC[C@@]1(O)C(=O)OCc2c1cc1n(c2=O)Cc2cc3c(CN(C)C)c(O)ccc3nc2-1 | 27.1% (inactive) and 13.5% (inactive) | 13.9% | 16.9% | 33.7% | – | – | – | – | – | – | – | 11.5% | 12.8% | – |
| NCCc1cnc[nH]1 | 8.45% (inactive) and 33% (inactive) | – | 101% | 109% | – | inactive | inactive | inactive | inactive | inactive | inactive | – | – | – |
